According to article PMC5540273 (PLoS ONE, 2017):

Columns and labels:
Conditions in all cases: concentration: 1 μM, replicates: in singlicate; n = 1
[1] = tested on: MAP4K4
[2] = tested on: MAP4K5
[3] = tested on: MAPKAPK2
[4] = tested on: MAPKAPK5
[5] = tested on: MARK1
[6] = tested on: MARK2
[7] = tested on: MARK3
[8] = tested on: MARK4
[9] = tested on: MAST1
[10] = tested on: T1, MEK1
T1 construct: gene MAP2K1
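Note: KINOMEscan kinase panel screen.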

Row | SMILES | %Inh [1] [%] | %Inh [2] [%] | %Inh [3] [%] | %Inh [4] [%] | %Inh [5] [%] | %Inh [6] [%] | %Inh [7] [%] | %Inh [8] [%] | %Inh [9] [%] | %Inh [10] [%]
1 | Cn1ccc2ncnc(Oc3ccc(Nc4nc5ccccc5[nH]4)cc3)c21 | 0 | 0 | 0 | 0 | 0 | 9 | 0 | 13 | 0 | 0
2 | O=C1NC(=O)C(N2CCc3ccccc32)=C1c1ccccc1Cl [SB-373598] | 26 | 24 | 33 | 8 | 9 | 10 | 0 | 17 | 0 | 13
3 | O=c1cc(N2CCOCC2)nc2n(Cc3cccc(Cl)c3Cl)ccn12 [GSK2286295] | 4 | 0 | 5 | 0 | 0 | 0 | 0 | 0 | 0 | 0
4 | O=C(Nc1ccccc1)Nc1cccc(Oc2ccc3nccn3n2)c1 | 0 | 0 | 0 | 0 | 2 | 39 | 0 | 9 | 0 | 0
5 | O=C(Nc1n[nH]c2cc(-c3cccc(F)c3F)ccc12)C1CC1 [SB-733894] | 32 | 0 | 0 | 0 | 27 | 25 | 0 | 7 | 18 | 1
6 | COc1cc(Nc2nccc(N3CCC(NC(=O)Nc4cc(C)ccc4C)C3)n2)cc(OC)c1OC (centres unmarked) [GSK1379762] | 0 | 0 | 10 | 0 | 0 | 0 | 8 | 9 | 2 | 0
7 | Clc1cc(Cl)cc(Nc2ccnc(Nc3cc(Cl)cc(Cl)c3)n2)c1 [GSK175726] | 0 | 0 | 0 | 0 | 0 | 16 | 0 | 0 | 0 | 0
8 | COc1ccccc1-c1ccc2c(NC(=O)C3CC3)n[nH]c2n1 [SB-711239] | 25 | 26 | 27 | 2 | 0 | 0 | 0 | 0 | 26 | 0
9 | O=C(Nc1n[nH]c2nc(-c3nccs3)c(Br)cc12)C1CCCC1 [SB-742609] | 2 | 4 | 22 | 0 | 0 | 0 | 0 | 0 | 0 | 0
10 | Cc1c(O)cccc1Nc1ccnc2ccc(C(F)(F)F)cc12.Cl [GW466413] | 0 | 0 | 8 | 0 | 0 | 0 | 0 | 2 | 0 | 0
11 | Cc1cc(-c2ccc3c(c2)CC[C@@H](N[C@@H](C)c2ccccc2)C3)cnc1N.Cl [GW412617] | 17 | 41 | 13 | 0 | 4 | 10 | 32 | 14 | 0 | 0
12 | COc1ccc2nc(-c3cccc(C)n3)nc(Nc3ccncc3)c2c1 [GSK204919] | 0 | 0 | 17 | 0 | 0 | 0 | 0 | 0 | 0 | 0
13 | Cl.O=C(Nc1cccc(-c2nn3ncccc3c2-c2ccnc(Nc3cccnc3)n2)c1)c1c(F)cccc1F [GSK312879] | 2 | 5 | 21 | 0 | 0 | 0 | 0 | 0 | 6 | 0
14 | CS(=O)(=O)c1ccc(-c2c(-c3ncn[nH]3)sc(N3CCOCC3)c2C#N)cc1 | 0 | 0 | 0 | 0 | 26 | 10 | 0 | 24 | 21 | 2
15 | Cc1csc(-c2nc(Nc3ccncc3)c3ccccc3n2)n1 [GW869640] | 14 | 0 | 0 | 3 | 25 | 13 | 0 | 38 | 60 | 13
16 | Fc1cc(Cl)ccc1Nc1ccnc2cc(-c3ccc(CN4CCCCC4)o3)ccc12 [GW560116] | 0 | 0 | 0 | 0 | 0 | 0 | 0 | 0 | 43 | 4
17 | Cc1ccc(-c2cc(-c3c[nH]nc3-c3ccccn3)ccn2)cc1 [GW684088] | 58 | 0 | 0 | 0 | 0 | 14 | 0 | 4 | 64 | 9
